Laboratory results published in PubChem BioAssay AID1159580 (chemical genetic matrix, 2015).
The campaign covered roughly 5,500 compounds. About 2,000 (36%) were called active. Another 18% or so got no clear call; they are omitted. No stated cut-off is given here; in the data, active means normalized growth mostly below about 0.91 (no sharp cut-off); inconclusive means no clear call, values can overlap the other calls; inactive means mostly above about 0.92. This is one part of the list.

Assay: chemical genetic growth profiling, strain panel (AID 1159580);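 further: tested at 20 µM; growth read once vehicle control cultures reached saturation at 30 °C; 1 = growth at the plate median or of vehicle wells; lower values mean less growth of the strain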
Conditions: growth OD

Measured: normalized growth

Oc1cccc(O)c1
inactive: S. cerevisiae deletion strains, locus YJR066W, strain TOR1, active compounds read low 0.971 | S. cerevisiae deletion strains, locus YJR075W, strain HOC1, active compounds read low 1.01 | S. cerevisiae deletion strains, locus YKL009W, strain mrt4, active compounds read low 0.98 | S. cerevisiae deletion strains, locus YKL068W, active compounds read low 0.997 | S. cerevisiae deletion strains, locus YKL085W, strain MDH1 (second series), active compounds read low 0.994 | S. cerevisiae deletion strains, locus YKL085W, strain MDH1, active compounds read low 0.994 | S. cerevisiae deletion strains, locus YKL160W, strain elf1, active compounds read low 1.02 | S. cerevisiae deletion strains, locus YKL190W, strain CNB1, active compounds read low 1.01 | S. cerevisiae deletion strains, locus YKR001C, strain vps1, active compounds read low 0.98 | S. cerevisiae deletion strains, locus YKR026C, strain gcn3, active compounds read low 0.967 | S. cerevisiae deletion strains, locus YKR091W, strain srl3, active compounds read low 0.979 | S. cerevisiae deletion strains, locus YLL001W, strain dnm1, active compounds read low 0.993 | S. cerevisiae deletion strains, locus YLL026W, active compounds read low 1.01 | S. cerevisiae deletion strains, locus YLL041C, strain sdh2, active compounds read low 0.979 | S. cerevisiae deletion strains, locus YLR027C, strain aat2, active compounds read low 0.992 | S. cerevisiae deletion strains, locus YLR039C, strain RIC1, active compounds read low 1.01 | S. cerevisiae deletion strains, locus YLR058C, strain SHM2, active compounds read low 1.01 | S. cerevisiae deletion strains, locus YLR102C, strain apc9, active compounds read low 0.993 | S. cerevisiae deletion strains, locus YLR113W, strain HOG1, active compounds read low 1.01 | S. cerevisiae deletion strains, locus YLR221C, strain rsa3, active compounds read low 0.962 | S. cerevisiae deletion strains, locus YLR258W, strain gsy2, active compounds read low 0.956 | S. cerevisiae deletion strains, locus YLR262C, strain YPT6 (second series), active compounds read low 1 | S. cerevisiae deletion strains, locus YLR262C, strain YPT6, active compounds read low 1.02 | S. cerevisiae deletion strains, locus YLR268W, strain sec22, active compounds read low 0.974 | S. cerevisiae deletion strains, locus YLR320W, strain mms22, active compounds read low 0.944 | S. cerevisiae deletion strains, locus YLR330W, strain CHS5, active compounds read low 1.01 | S. cerevisiae deletion strains, locus YLR342W, strain FKS1 (second series), active compounds read low 0.995 | S. cerevisiae deletion strains, locus YLR342W, strain FKS1, active compounds read low 1 | S. cerevisiae deletion strains, locus YLR357W, strain rsc2, active compounds read low 0.977 | S. cerevisiae deletion strains, locus YLR370C, strain arc18, active compounds read low 0.992 | S. cerevisiae deletion strains, locus YLR371W, strain rom2, active compounds read low 0.992 | S. cerevisiae deletion strains, locus YLR384C, strain iki3, active compounds read low 0.997 | S. cerevisiae deletion strains, locus YLR418C, strain cdc73, active compounds read low 0.961 | S. cerevisiae deletion strains, locus YML016C, strain PPZ1, active compounds read low 1 | S. cerevisiae deletion strains, locus YML032C, strain rad52, active compounds read low 0.983 | S. cerevisiae deletion strains, locus YML120C, strain ndi1, active compounds read low 0.986 | S. cerevisiae deletion strains, locus YML124C, strain tub3, active compounds read low 0.991 | S. cerevisiae deletion strains, locus YMR058W, strain fet3, active compounds read low 0.972 | S. cerevisiae deletion strains, locus YMR078C, strain ctf18, active compounds read low 0.989 | S. cerevisiae deletion strains, locus YMR125W, strain sto1, active compounds read low 0.932 | S. cerevisiae deletion strains, locus YMR129W, active compounds read low 0.974 | S. cerevisiae deletion strains, locus YMR205C, strain PFK2, active compounds read low 0.991 | S. cerevisiae deletion strains, locus YMR223W, strain ubp8, active compounds read low 0.991 | S. cerevisiae deletion strains, locus YMR231W, strain pep5, active compounds read low 0.985 | S. cerevisiae deletion strains, locus YMR263W, strain SAP30, active compounds read low 1.01 | S. cerevisiae deletion strains, locus YMR307W, strain GAS1, active compounds read low 0.989 | S. cerevisiae deletion strains, locus YNL067W, strain RPL9B, active compounds read low 1.02 | S. cerevisiae deletion strains, locus YNL071W, strain lat1, active compounds read low 0.969 | S. cerevisiae deletion strains, locus YNL183C, strain NPR1, active compounds read low 0.951 | S. cerevisiae deletion strains, locus YNL209W, strain ssb2, active compounds read low 0.973 | S. cerevisiae deletion strains, locus YNL233W, strain BNI4, active compounds read low 1.01 | S. cerevisiae deletion strains, locus YNL248C, strain rpa49, active compounds read low 0.957 | S. cerevisiae deletion strains, locus YNL250W, strain rad50, active compounds read low 0.985 | S. cerevisiae deletion strains, locus YNL271C, strain bni1, active compounds read low 0.991 | S. cerevisiae deletion strains, locus YNL298W, strain CLA4, active compounds read low 0.978 | S. cerevisiae deletion strains, locus YNL307C, strain MCK1, active compounds read low 0.988 | S. cerevisiae deletion strains, locus YNL322C, strain KRE1 (second series), active compounds read low 0.967 | S. cerevisiae deletion strains, locus YNR049C, strain mso1, active compounds read low 0.971 | S. cerevisiae deletion strains, locus YNR052C, strain pop2, active compounds read low 0.99 | S. cerevisiae deletion strains, locus YOL006C, strain TOP1, active compounds read low 1.03 | S. cerevisiae deletion strains, locus YOL012C, strain htz1 0.68 | S. cerevisiae deletion strains, locus YOL147C, strain pex11, active compounds read low 0.995 | S. cerevisiae deletion strains, locus YOR001W, strain rrp6, active compounds read low 1.01 | S. cerevisiae deletion strains, locus YOR061W, strain CKA2, active compounds read low 1.01 | S. cerevisiae deletion strains, locus YOR069W, strain VPS5, active compounds read low 1 | S. cerevisiae deletion strains, locus YOR070C, strain gyp1, active compounds read low 0.979 | S. cerevisiae deletion strains, locus YOR080W, strain dia2, active compounds read low 0.987 | S. cerevisiae deletion strains, locus YOR083W, strain WHI5, active compounds read low 0.986 | S. cerevisiae deletion strains, locus YOR106W, strain vam3, active compounds read low 0.983 | S. cerevisiae deletion strains, locus YOR136W, strain idh2, active compounds read low 0.988 | S. cerevisiae deletion strains, locus YOR144C, strain elg1, active compounds read low 0.98 | S. cerevisiae deletion strains, locus YOR184W, strain ser1, active compounds read low 0.977 | S. cerevisiae deletion strains, locus YOR231W, strain MKK1, active compounds read low 1.02 | S. cerevisiae deletion strains, locus YOR265W, strain rbl2, active compounds read low 0.987 | S. cerevisiae deletion strains, locus YOR270C, strain vph1, active compounds read low 0.969 | S. cerevisiae deletion strains, locus YOR290C, strain snf2, active compounds read low 0.922 | S. cerevisiae deletion strains, locus YOR316C, strain cot1, active compounds read low 0.995 | S. cerevisiae deletion strains, locus YPL051W, strain arl3, active compounds read low 1 | S. cerevisiae deletion strains, locus YPL055C, strain LGE1, active compounds read low 1.03 | S. cerevisiae deletion strains, locus YPL078C, strain atp4, active compounds read low 1 | S. cerevisiae deletion strains, locus YPL106C, strain sse1, active compounds read low 0.926 | S. cerevisiae deletion strains, locus YPL240C, strain hsp82, active compounds read low 0.995 | S. cerevisiae deletion strains, locus YPL241C, strain CIN2, active compounds read low 1.01 | S. cerevisiae deletion strains, locus YPL256C, strain CLN2, active compounds read low 1.06 | S. cerevisiae deletion strains, locus YPR119W, strain clb2, active compounds read low 0.959 | S. cerevisiae deletion strains, locus YPR141C, strain kar3, active compounds read low 0.988 | S. cerevisiae deletion strains, locus YPR163C, strain tif3, active compounds read low 0.993 | S. cerevisiae deletion strains, locus YPR167C, strain met16, active compounds read low 0.995 | S. cerevisiae deletion strains, strain wtn01, active compounds read low 0.979 | S. cerevisiae strains, strain wild type, active compounds read low 1
